High-throughput results deposited in PubChem by University of Kansas High Throughput Screening Laboratory.
Rows were chosen to be rich in hits. Some 3.5% of all compounds tested hit in one or more screens of this group.
Pf apPOL block – Pf-apPOL DNA polymerase inhibition; AID 1794808; 0.25% of 210,000 active; inhibition, % at 10 µM; Recombinant Pf-apPOL, molecular beacon fluorescence, 1.5 h
mHTT-CaM PPI inh – disrupts binding of mutant huntingtin to calmodulin. AlphaScreen His-mHTT/GST-CaM binding, luminescence. 3.6% of 190,000 active. AID 1671202. P42858. inhibition, % at 15 µM;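 also: 0% = both proteins with DMSO and 100% = one protein alone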
The depositor's hits bear a star; . = no result shown. Rule as the data show it: active = inhibition above about 50%; inactive = the rest.

SMILES	Pf apPOL block	mHTT-CaM PPI inh
Cc1cc2c(c(=O)[nH]1)C(=O)O/C2=C\c1ccc(C)o1	-3	69*
O=C(CCCc1ccccc1)NCc1ccncc1	0	0
CCN1CCN(c2ncc3c(n2)CCN(Cc2ccc(Br)cc2)C3)CC1	2	76*
Cc1cccn2c(=O)c3cc(C(=O)N4CCOCC4)c(=N)n(Cc4cccnc4)c3nc12	-12	1
O=C(CC(c1ccccc1)c1ccccc1)NCCn1nc(-c2ccc(F)cc2)ccc1=O	-13	95*
CCOc1cc(/C=C(\C#N)c2nc3ccc(C)cc3[nH]2)cc(Cl)c1O	-3	84*
Cc1ccc(N=C2C(=O)Nc3ccccc32)c(C)c1	-4	13
O=C(c1ccc(-c2cccnc2)nc1)N1CCN(c2ccccc2)CC1	0	7
CN1CCN(C(=O)c2ccc(SCc3cccnc3)c([N+](=O)[O-])c2)CC1	-3	6
O=[N+]([O-])c1cccc(C2=Nn3c(nnc3-c3ccc(Cl)cc3Cl)SC2)c1	31	9
COc1ccc(OC)c(NC(=O)c2cc3c(n2C)CCN(Cc2ccc(C)cc2)C3)c1	-5	78*
O=C(Sc1n[nH]c(=O)[nH]c1=O)c1cccc(Br)c1	-5	4
COc1ccc2c(c1)N1CCN(c3ccc(C)cc3)CC1C(C(=O)NC1CC1)C2 (centres undefined)	2	65*
Cc1sc2ncn(CC(=O)NCCCC(=O)NCc3ccccn3)c(=O)c2c1C	1	2
CCOc1ccc(NC(=O)N2CCc3[nH]cnc3C2c2ccccn2)cc1 (centres undefined)	-7	94*
CCCC(=O)N1CCc2cc(OC)c(OC)cc2C1COc1ccc(OC)cc1 (centres undefined)	0	7
Cc1ccc(NC(=O)Cn2nc(N3CCCC(C)C3)c3ccccc3c2=O)cc1F (centres undefined)	0	1
CCC(=O)N1CCc2sc(C(=O)N3CCN(c4cc(C)ccc4C)CC3)cc2C1	2	66*
CC(=O)N(c1ccc2oc3c(c2c1)CCCC3)S(=O)(=O)c1cccc([N+](=O)[O-])c1	9	9
N#CC1=C(N)OC2=C(C(=O)CCC2)C1c1ccc([N+](=O)[O-])cc1 (centres undefined)	-4	-5
CCOc1cc(C(=O)Nc2ccc(N3CCCC3)cc2)cc(OCC)c1OCC	-8	79*
CCSc1ccccc1C(=O)Nc1cccc2ccc(OC)nc12	-4	-52
CN(C)C(CNC(=O)C(=O)Nc1ccc(OC(F)(F)F)cc1)c1cccs1 (centres undefined)	-6	-5
CCN(CC)C(=O)C1CCc2nc(N3CCN(C(C)=O)CC3)sc2C1 (centres undefined)	-2	6
COc1cc2c(cc1OC)C(C(=O)Nc1ccc(F)cc1F)C(c1ccccc1F)N(C)C2=O (centres undefined)	-2	17
SMILES	Pf apPOL block	mHTT-CaM PPI inh
COc1cc2c(cc1OC)CN(Cc1cc(I)c(O)c(OC)c1)CC2	-5	5
COc1ccccc1C1C2=C(CC(C)(C)CC2=O)Nc2nc(-c3cccc(Cl)c3)nn21 (centres undefined)	-3	70*
O=C1NC(=O)/C(=C/c2cccc(OCc3ccccc3)c2)S1	3	4
COc1ccc(CC(=O)N2CCc3c(c(C(=O)NCc4ccc(F)cc4)nn3C)C2)cc1	-6	74*
CN(C)CCN1CCn2c1nc(-c1ccccc1)cc2=O	1	11
Cc1cc2nc(C(=O)Nc3ccc(F)c(Cl)c3)cc(C)n2n1	-2	-4
CSc1nc2c(c(Nc3ccc(O)c(C(=O)O)c3)n1)CCC2	1	4
O=c1oc2c(-c3cccc(C(F)(F)F)c3)cc(O)cc2s1	1	40
COc1ccc(-c2cc([C@H]3[C@@H]4C=CCC[C@@]4(C)C(=O)N3Cc3ccccc3)ccc2F)cc1	-7	-4
Cc1onc(-c2c(Cl)cccc2Cl)c1C(=O)Nc1nc2ccc([N+](=O)[O-])cc2s1	-22	85*
OCCn1c(-c2ccc(F)cc2)csc1=Nc1ccccc1	-6	43
O=S(=O)(NCCCCCc1nc2ccccc2[nH]1)c1ccc(Cl)c(Cl)c1	-4	66*
COc1ccc(Br)cc1/C=C1\N=C(c2ccc(Cl)c([N+](=O)[O-])c2)OC1=O	4	-6
N#C/C(=C\c1cn(Cc2ccccc2Cl)c2ccccc12)c1nn(CCO)c(N)c1C#N	-1	39
CCCCCCCCC1CCCC1=O (centres undefined)	.	-6
CSc1nc2c(c(=O)[nH]1)C1(CCCCC1)Cc1ccccc1-2	1	-5
COc1cc2c(cc1OC)C(C(=O)NCCCN1CCOCC1)C(c1cccnc1)N(C)C2=O (centres undefined)	3	-8
O=C(Nc1nnc2ccccn12)c1ccc(Cl)cc1	-10	52*
CC(C)OC(=O)NC(Nc1nccs1)(C(F)(F)F)C(F)(F)F	-13	.
Cc1ccc2[nH]cc(CCN3CC(C(=O)Nc4cccc(Cl)c4)CC3=O)c2c1 (centres undefined)	-2	47
